Out of some 200,000 compounds screened, about 110 (0.055%) were called active. Cut-off read from the data, not from the text of the source: active = inhibition above about 50%; inactive = the rest. The entries come from a sample that favours actives as a whole.
molecular target: Serine/threonine-protein kinase D1 (Homo sapiens) (UniProt Q15139); assay: protein kinase D1 activity blockers – biochemical, fluorescence polarization (AID 797); conditions: PKD1 kinase fluorescence polarization assay; stronger effect = higher value; concentration not given here
Sequence (Q15139 whole entry, looked up): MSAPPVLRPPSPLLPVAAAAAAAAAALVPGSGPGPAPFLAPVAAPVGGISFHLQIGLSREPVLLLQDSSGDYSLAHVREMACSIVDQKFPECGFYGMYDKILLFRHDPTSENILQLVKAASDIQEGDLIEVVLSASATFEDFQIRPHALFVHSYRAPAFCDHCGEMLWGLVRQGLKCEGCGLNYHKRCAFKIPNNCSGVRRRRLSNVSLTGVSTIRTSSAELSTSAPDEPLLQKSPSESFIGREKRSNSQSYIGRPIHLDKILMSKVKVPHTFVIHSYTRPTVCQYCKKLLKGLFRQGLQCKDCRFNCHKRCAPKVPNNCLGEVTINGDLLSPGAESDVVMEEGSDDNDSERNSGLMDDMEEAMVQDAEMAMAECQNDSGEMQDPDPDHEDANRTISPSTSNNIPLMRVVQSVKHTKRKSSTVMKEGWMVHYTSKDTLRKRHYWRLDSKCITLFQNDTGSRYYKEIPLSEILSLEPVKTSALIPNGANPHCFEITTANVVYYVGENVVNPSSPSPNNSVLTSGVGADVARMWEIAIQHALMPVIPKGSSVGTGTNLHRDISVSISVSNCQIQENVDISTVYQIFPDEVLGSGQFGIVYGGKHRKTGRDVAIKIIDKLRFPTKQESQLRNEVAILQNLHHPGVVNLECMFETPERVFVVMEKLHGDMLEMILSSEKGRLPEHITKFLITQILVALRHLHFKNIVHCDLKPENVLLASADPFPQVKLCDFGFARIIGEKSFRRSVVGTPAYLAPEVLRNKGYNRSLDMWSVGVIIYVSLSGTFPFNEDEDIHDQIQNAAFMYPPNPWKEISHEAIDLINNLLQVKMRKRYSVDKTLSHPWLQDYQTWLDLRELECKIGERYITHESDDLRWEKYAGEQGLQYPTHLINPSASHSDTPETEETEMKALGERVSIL

Structure (SMILES)	inhibition
COC(=O)NNC(=O)C1CCC(C)CC1 (stereo not drawn)	-3.54% (inactive)
CNC(=O)COC(=O)c1cc(-c2ccc(OC)cc2)nc2ccccc12	-3.14% (inactive)
CCCC1(C(=O)OC)NC(c2ccco2)C2C(=O)N(C)C(=O)C21 (stereo not drawn)	-3.52% (inactive)
O=C(O)c1cccc(N2C(=O)Nc3ccccc3N2O)c1	7.76% (inactive)
COc1cccc2cc(/C(C)=N/NC(=O)c3ccco3)oc12	5.6% (inactive)
O=C(CN1CCOCC1)Nc1c(Cl)cc(Cl)cc1Cl	-2.42% (inactive)
Cc1onc(C(=O)NN)c1C(=O)N1CCN(C(c2ccccc2)c2ccccc2)CC1	6.23% (inactive)
CC1CCN(c2ccc(C(=O)NCc3ccc4c(c3)OCO4)cc2[N+](=O)[O-])CC1	0.75% (inactive)
O=C(N1CCCC1)C12CC3CC(C1)CC(C(=O)N1CCCC1)(C3)C2	-14.2% (inactive)
O=C(NN1C(=O)C2C3C=CC(O3)C2C1=O)c1ccccc1 (stereo not drawn)	-7.27% (inactive)
COc1ccc2ccccc2c1CNc1nnnn1C	-8.73% (inactive)
CCC1CO/C(=C(\C(=C(Cl)Cl)N2CCOCC2)[N+](=O)[O-])N1 (stereo not drawn)	-0.65% (inactive)
O=C(Cc1ccc([N+](=O)[O-])cc1)N/N=C/c1ccco1	-4.83% (inactive)
COc1ccc(/C=N/n2c(C)cc(C)cc2=O)cc1	-7.11% (inactive)
O=C(OC1CCOC1=O)c1cccc(S(=O)(=O)Nc2ccc(F)cc2)c1 (stereo not drawn)	1.98% (inactive)
N=C1C(c2nc3ccccc3s2)=C(O)CN1NC(=O)c1ccc([N+](=O)[O-])cc1	-8.3% (inactive)
COc1ccc(NC(=O)CC2C(=O)OCC3CCCCN32)cc1Cl (stereo not drawn)	-6.39% (inactive)
c1ccc(-c2csc(N3CCc4ccccc4C3)n2)cc1	-5.96% (inactive)
CCO[C@H]1OC(C(=O)O)=C[C@@H](C2CCCCC2)[C@@H]1CCCO	1.68% (inactive)
S=C1NC(c2ccccc2)=NCN1c1ccc(Br)cc1	0.72% (inactive)

Structure (SMILES)	inhibition
Cc1ccc(NC(=O)CN2CCC(C(N)=O)CC2)cc1[N+](=O)[O-]	5.71% (inactive)
CCC(C)NCC(=O)Nc1ccc([N+](=O)[O-])cc1C(=O)Nc1ccccc1F (stereo not drawn)	-10.9% (inactive)
CCCOC(=O)c1ccc(N2C(=O)c3ccccc3C2=O)cc1	1.49% (inactive)
Nc1cccc(-c2cc(-c3ccccc3)nc(-c3cccc(N)c3)n2)c1	-18.9% (inactive)
CCN(CC)CCOCCOc1ccc(Cl)c2ccccc12	-3.28% (inactive)
CCCCC(=O)Nc1ccc(C(=O)Nc2cc(C(F)(F)F)ccc2Cl)cc1	-1.39% (inactive)
O=C(COc1nc2ccccc2nc1N1CCOCC1)NCC(F)(F)F	-0.08% (inactive)
COC(=O)c1ccc(OCC(O)CN(CCO)CC(O)Cn2ccc3ccccc32)cc1 (stereo not drawn)	3.96% (inactive)
Cc1noc(C)c1S(=O)(=O)N1CCCC(C(=O)Nc2nccs2)C1 (stereo not drawn)	-0.06% (inactive)
O=C(Cc1cccs1)Nc1cccc(-c2nc3ccccc3[nH]2)c1	-1.91% (inactive)
O=C(NN1C(=O)C2C3C=CC(O3)C2C1=O)c1ccncc1 (stereo not drawn)	-9.52% (inactive)
COC(=O)[C@@H]1CC[C@H](C)[C@@H](c2ccc(C)cc2)N1C(=O)c1ccc(/C=N/O[C@H](C)c2cn([C@@H]3COC[C@H]3O)nn2)cc1	-8.4% (inactive)
Cc1cccc(NC(=O)c2nnn(-c3cccc(C(F)(F)F)c3)c2N)c1	-0.25% (inactive)
O=C1/C(=C/c2cccs2)CCC1C1CCCC1 (stereo not drawn)	-1.44% (inactive)
O=C(CCc1ccccc1)NNC(=O)c1ccc(Br)cc1	4.58% (inactive)
COc1cc2c(cc1OC)C(Nc1ccc(S(N)(=O)=O)cc1)=NC(C)(C)C2	-5.13% (inactive)
CCc1nnc(NC(=O)CSc2nc(SC)ns2)s1	1.32% (inactive)
CC(C)NC(=S)Nc1cccc2cnccc12	-7.44% (inactive)
CN1CCN(C(=O)C2=C[C@H](c3ccc4c(c3)OCO4)C[C@H](OCc3ccc(CO)cc3)O2)CC1	-5.9% (inactive)
O=C(c1ccccc1)c1ccc(OCC(O)CN2CCCC2)cc1 (stereo not drawn)	13.5% (inactive)

Structure (SMILES)	inhibition
Cc1nc2cc(NC(=O)NC3CC3)ccc2n1C	-0.99% (inactive)
CCCCN(CC(=O)NC(C)(C)C)C(=O)C(=O)Nc1ccc2c(c1)OCCO2	1.16% (inactive)
COc1ccc(S(=O)(=O)Nc2cccnc2)c(Cl)c1Cl	-2.39% (inactive)
COc1ccccc1C(=O)NN1C(=O)C2C3C=CC(O3)C2C1=O (stereo not drawn)	52.7% (active)
CCCCCCNCCn1cnc2c(N)ncnc21	6.16% (inactive)
O=C(CC1NCCc2ccccc21)Nc1cccc(Cl)c1 (stereo not drawn)	-4.65% (inactive)
CCOC(=O)Cc1ncccc1C(=O)Nc1ccc(OC(F)(F)F)cc1	-0.72% (inactive)
CCN1/C(=C\c2ccc3ccccc3[n+]2CC)Sc2cc(C)ccc21	-5.46% (inactive)
Cc1ccc(NC(=O)C2CCCN(S(=O)(=O)c3c(C)noc3C)C2)c(C)c1 (stereo not drawn)	72.5% (active)
O=C(CSc1ccc(-c2ccc(F)cc2)nn1)Nc1ccc2c(c1)OCCO2	-0.29% (inactive)
O=C(Nc1nnc(C2COc3ccccc3O2)o1)c1ccc(F)cc1 (stereo not drawn)	-1.94% (inactive)
O=C(O)CC(SCC(=O)Nc1ccc(Br)cc1)C(=O)O (stereo not drawn)	-6.53% (inactive)
Cc1ccc(-c2c(C)n([O-])c3c([n+]2=O)CCC3)cc1	-5.77% (inactive)
C#CCOCCOCCOCCNc1nc(N2CCN(C(=O)[C@H](CCCCN)n3cc([C@@H](N)C(C)CC)nn3)CC2)nc(N2CCN(C(=O)[C@H](Cc3ccc(O)cc3)n3cc([C@@H](N)C(C)CC)nn3)CC2)n1 (stereo partly drawn)	-0.05% (inactive)
O=C(NCCN1CCOCC1)Nc1cccc(Cl)c1	-8.08% (inactive)
CCCCSc1nc2ccccc2[nH]1	-6.36% (inactive)
Cc1scc(C(=O)NNC(=S)NCc2ccccc2)c1C	-7.68% (inactive)
Cc1c(C(=O)NCCN2C(=O)S/C(=C\c3cccs3)C2=O)cccc1[N+](=O)[O-]	8.76% (inactive)

From PubChem BioAssay AID797 (University of Pittsburgh Molecular Library Screening Center, 2007)
